High-throughput results deposited in PubChem by several laboratories.
The list is not random: actives were taken first. Their share in the collection is about 2.3%.
NTR1 ag – agonists of human NTR1, primary screen, imaging, U2OS cells, beta-arrestin-GFP, high content; Neurotensin receptor type 1 (Homo sapiens), P30989; NTR1-U2OS beta-arrestin-GFP spot imaging, agonist mode; activation, % at 20 µM; hit rate 0.17% among 330,000;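 active means activation at or above 40% of the spot to cytoplasm intensity ratio, with at least 20 cells analyzed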
Target sequence (P30989 whole entry, looked up): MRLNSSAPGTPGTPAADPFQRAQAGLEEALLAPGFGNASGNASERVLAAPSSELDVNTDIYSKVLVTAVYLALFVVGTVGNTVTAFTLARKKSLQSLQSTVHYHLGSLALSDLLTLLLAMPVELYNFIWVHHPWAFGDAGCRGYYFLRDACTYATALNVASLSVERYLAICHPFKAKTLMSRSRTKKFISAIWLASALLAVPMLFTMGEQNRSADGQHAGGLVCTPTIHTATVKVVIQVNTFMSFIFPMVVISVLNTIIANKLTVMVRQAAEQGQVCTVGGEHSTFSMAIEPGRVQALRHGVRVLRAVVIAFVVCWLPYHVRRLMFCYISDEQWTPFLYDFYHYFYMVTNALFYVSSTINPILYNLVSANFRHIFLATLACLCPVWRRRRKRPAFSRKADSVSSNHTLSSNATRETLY
HTR2A ag – mouse Htr2a agonists via beta-arrestin recruitment, primary screen, cell-based, luminescence | activation, % at 7.6 µM | AID 624169, 2012 | CHO-K1 mHTR2A beta-arrestin complementation; percent of 30 µM serotonin response | 5-hydroxytryptamine receptor 2A (Mus musculus), P35363 | hit rate 0.66% among 360,000;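 active means activation above a run cutoff, the mean activation of all tested compounds plus 3 SD, cut at about 14% in these data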
Granule exo inh – LAMP-1 surface exposure blockers, TALL-104 cells – cell-based, flow cytometry, MLPCN library, primary screen; TALL-104 LAMP-1 surface exposure; cells stimulated with thapsigargin and PMA; inhibition, % at 10 µM; hit rate 0.66% among 360,000; AID 651702, 2012;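 active means inhibition above about 55%, limit read from the data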
Beta2AR agonist – beta2AR agonists driving receptor internalization, primary screen, cell-based, FAP fluorogen, flow cytometry | hit rate 0.43% among 340,000 | Beta-2 adrenergic receptor (Homo sapiens), P07550 | Am2.2-beta2AR cells | response, % (concentration not given with the values);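 active means response above a set limit, near 3 SD of response in nonfluorescent compounds, cut at about 42% in these data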
ABHD5-PLIN5 inh – ABHD5-PLIN5 interaction inhibitors, primary screen, cell lysate, split luciferase complementation, luminescence; Perilipin-5 (Homo sapiens) + 1-acylglycerol-3-phosphate O-acyltransferase ABHD5 (Homo …; Split G. princeps luciferase complementation, 4 h; inhibition, % at 4 µM; hit rate 0.78% among 360,000; AID 602281, 2012;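 active means inhibition above the mean inhibition across every tested compound plus 3 SD, cut at about 22% in these data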
NTR1 ag confirm – NTR1 agonists, single-dose retest, confirmation, imaging, U2OS cells, beta-arrestin-GFP, single concentration. shares compounds with NTR1 ag. activation, % at 20 µM. hit rate 38% among 480. NTR1-U2OS beta-arrestin-GFP translocation imaging;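 active means mean activation at 20 µM of at least 40%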
B2AR ag CP1 – beta2AR agonists via receptor internalization, confirmation, cell-based, FAP fluorogen, flow cytometry, single point, cherry pick 1. hit rate 25% among 1,100. Am2.2-beta2AR cells, FAP surface receptor; hits give low values. percent response (surface receptor), % at 10 µM. shares compounds with Beta2AR agonist;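 active means surface receptor percent response at or below 58%, roughly 3 SD from nonfluorescent compounds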
FAP fluor counter – fluorescence artifact in beta-2AR agonist FAP counterscreen. Am2.2 cells, FAP fluorogen flow cytometry; hits give low values. calls only at 10 µM. 1,100 tested, under 10 active. shares compounds with Beta2AR agonist;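 active means percent response below a set limit in fluorescence channel 1 and below 50% in channel 8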
ABHD5-PLIN5 conf – ABHD5-PLIN5 interaction inhibitors, confirmation, biochemical, luminescence; shares compounds with ABHD5-PLIN5 inh; inhibition, % at 4 µM; hit rate 67% among 2,200; AID 651612, 2012; in the data active means inhibition above about 23%
HNF4 counter – HNF4 dimerization inhibitors, counter-screen for ABHD5-PLIN5 interaction inhibitor project, biochemical, split-luciferase complementation, luminescence; AID 651674, 2012; shares compounds with ABHD5-PLIN5 inh; inhibition, % at 4 µM; hit rate 77% among 2,200;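 active means mean inhibition across replicate wells exceeding the computed hit threshold, cut at about 13% in these data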;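 further: light from luciferase halves that rejoin when HNF4 fusion proteins dimerize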
OPRM1 ag – OPRM1 agonists via beta-arrestin recruitment, confirmation, counter-screen for mouse HTR2A agonist project, cell-based, luminescence, single concentration. hit rate 5.3% among 2,300. shares compounds with HTR2A ag. U2OS OPRM1 beta-arrestin PathHunter; DMSO 0%, DAMGO 9.3 µM 100%. activation, % at 9.3 µM;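 active means mean activation above the mean of DMSO-only wells plus 3 SD, cut at about 0.5% in these data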
m5-HT2A ag conf – mouse HTR2A agonists, beta-arrestin recruitment, confirmation, cell-based, luminescence, CHO-K1 PathHunter, triplicate; AID 624381, 2012; hit rate 19% among 2,300; activation, % at 7.6 µM; shares compounds with HTR2A ag; DMSO 0%, 30 µM serotonin 100%;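 active means mean activation across triplicates above the hit threshold derived in the original primary screen, cut at about 15% in these data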
Exocytosis CP01 – inhibitors of lytic granule exocytosis, confirmation, TALL-104 cells, flow cytometry, Cherry Pick01 | LAMP-1 externalization; stimulated with PMA plus thapsigargin | shares compounds with Granule exo inh | hit rate 11% among 1,500 | inhibition, % at 10 µM; in the data active means inhibition above about 60%
Large screens that a line does not name were inactive (follow-up assays come after a bar, where shown).

CC1=NOC(=O)/C1=C\c1ccc(-c2cc(Cl)ccc2Cl)o1	NTR1 ag 44, Granule exo inh 74, Beta2AR agonist 80, ABHD5-PLIN5 inh 39 | NTR1 ag confirm 65 | ABHD5-PLIN5 conf 85 | HNF4 counter 86
CCOc1ccc2[nH]c3c(N4CCc5ccccc5C4)ncnc3c2c1	NTR1 ag 50, Granule exo inh 97 | NTR1 ag confirm inactive | Exocytosis CP01 98
O=C1/C(=C/c2ccncc2)Oc2cc(OS(=O)(=O)c3ccccc3)ccc21	none
O=C(NCc1nnnn1-c1ccc(Cl)cc1)c1ccc(Br)o1	none
O=C(NNc1c2ccccc2nc2ccccc12)c1ccccc1O	NTR1 ag 50, Granule exo inh 108, Beta2AR agonist 53, ABHD5-PLIN5 inh 26 | NTR1 ag confirm inactive | ABHD5-PLIN5 conf 25 | HNF4 counter 18
O=C(Nc1ccccn1)C(F)(F)C(F)(F)C(F)(F)C(F)(F)C(=O)Nc1ccccn1	none
C=CCn1c(Cn2c(-c3cnccn3)nc3ccccc32)nc2ccccc21	none (no result: NTR1 ag, Beta2AR agonist)
CCCc1cc(=O)c2ccc(OC/C(C)=N/O)cc2o1	none
Cc1ccc2c(c1)C(c1ccccc1)N(C(=O)c1c(F)cccc1Cl)CC(=O)N2 (stereo not drawn)	none
Cc1noc(C)c1COc1ccc(C(=O)NCCc2ccc(F)cc2)cc1	none
CCSc1ccc2c(c1)N(CCCN1CCN(C)CC1)c1ccccc1S2	NTR1 ag 43, ABHD5-PLIN5 inh 24 | NTR1 ag confirm inactive | ABHD5-PLIN5 conf 36 | HNF4 counter inactive
Cc1cc(Br)ccc1OCc1nnc(-c2ccccc2)o1	Granule exo inh 73 (no result: NTR1 ag) | B2AR ag CP1 inactive | FAP fluor counter inactive | Exocytosis CP01 inactive
CCCCNC(=O)C(NC(=O)c1cccc(C(F)(F)F)c1)C(=O)c1ccccc1 (stereo not drawn)	none (no result: NTR1 ag, Beta2AR agonist)
COc1cccc(-c2nc(NC(C)C)c3ccccc3n2)c1O	NTR1 ag 64, HTR2A ag 46 | NTR1 ag confirm inactive | OPRM1 ag inactive | m5-HT2A ag conf 48
C#CCOCCOCCOCCNc1nc(N2CCN(C(=O)Cn3cc(CCCN=C(N)N)nn3)CC2)nc(N2CCN(C(=O)[C@H]([C@@H](C)CC)n3cc(CCCCN)nn3)CC2)n1	none
CC(=O)Oc1ccc(N2C(=O)C3C4C=CC(CO)(O4)C3C2=O)cc1 (stereo not drawn)	ABHD5-PLIN5 inh 26 | ABHD5-PLIN5 conf inactive | HNF4 counter 67
O=CC1=C(c2ccccc2)Oc2ccccc2O1	NTR1 ag 44, Beta2AR agonist 67, ABHD5-PLIN5 inh 30 | NTR1 ag confirm 62 | ABHD5-PLIN5 conf 73 | HNF4 counter 31
Cc1cc(N2CCOCC2)ccc1/C=C\[N+](=O)[O-]	NTR1 ag 40, Beta2AR agonist 42, ABHD5-PLIN5 inh 77 | NTR1 ag confirm 77 | ABHD5-PLIN5 conf 97 | HNF4 counter 99
COc1cccc(/C=C/C(=O)c2cccc([N+](=O)[O-])c2)c1OC	NTR1 ag 59, ABHD5-PLIN5 inh 85 | NTR1 ag confirm 59 | ABHD5-PLIN5 conf 101 | HNF4 counter 97
CCOc1cc(/C=C(\C#N)c2nc3ccccc3[nH]2)ccc1OC(C)C(=O)O (stereo not drawn)	none
CCOc1cc(/C=C\[N+](=O)[O-])ccc1OCC(=O)Nc1ccccc1C	NTR1 ag 45, Beta2AR agonist 112, ABHD5-PLIN5 inh 55 | NTR1 ag confirm 51 | ABHD5-PLIN5 conf 96 | HNF4 counter 102
NS(=O)(=O)c1ccc(-c2ccc(/C=C3\C(=O)Nc4ccccc43)o2)cc1	none (no result: HTR2A ag, Granule exo inh, Beta2AR agonist, ABHD5-PLIN5 inh)
CC(=O)Nc1cccc(C(=O)/C=C/c2ccc(Br)cc2)c1	NTR1 ag 48, Beta2AR agonist 67, ABHD5-PLIN5 inh 79 | NTR1 ag confirm 73 | ABHD5-PLIN5 conf 94 | HNF4 counter 88
COc1ccc(C(=O)/C=C2/C(=O)Nc3ccccc32)c(OC)c1	NTR1 ag 52, ABHD5-PLIN5 inh 69 | NTR1 ag confirm 49 | ABHD5-PLIN5 conf 95 | HNF4 counter 98
COc1cccc(NC(=O)CN(C)C(=O)c2cccnc2Sc2ccc(C)c(C)c2)c1	none
CNCc1ccccc1Sc1cc(O)ccc1O	Granule exo inh 73, Beta2AR agonist 68 | B2AR ag CP1 inactive | FAP fluor counter inactive | Exocytosis CP01 inactive
O=C(/C=C/c1c(F)cccc1Cl)c1ccc(O)cc1	NTR1 ag 63, ABHD5-PLIN5 inh 39 | NTR1 ag confirm inactive | ABHD5-PLIN5 conf 46 | HNF4 counter 48
CC1=NNC(=O)/C1=C\c1cn(-c2ccccc2)nc1-c1cccs1	NTR1 ag 83, Beta2AR agonist 106, ABHD5-PLIN5 inh 37 | NTR1 ag confirm 96 | ABHD5-PLIN5 conf 100 | HNF4 counter 102
CCOC(=O)C1CCCN(C(=O)c2cc(-c3ccco3)nc3ccccc23)C1 (stereo not drawn)	none
COC(=O)c1ccc2c(c1)C(C)(C)C(/C=C/c1ccccc1O)=[N+]2C	NTR1 ag 50, Beta2AR agonist 62, ABHD5-PLIN5 inh 64 | NTR1 ag confirm 51 | ABHD5-PLIN5 conf 98 | HNF4 counter 95
CN(C)/C=C1/N=C(c2ccccc2)OC1=O	none
Cc1ccc(C)c(S(=O)(=O)NCC(=O)Nc2ccc3c(c2)OCO3)c1	none
